“And” between values parts separate entries of the source, which are not always exact repeats. Equal values may be shown once. Inconclusive results are not listed. Some compounds were tested as several samples or in several runs, with calls that do not always agree. Unmarked numbers belong to inactive results. The source made the active and inactive calls. The call rests on the fitted dose curve; in most records, active means well fitted curve in the direction sought with a large enough effect in the repeat runs; inconclusive means weak or mixed curves; inactive means no such curve, though single readings can be large; an effect the other way counts as inactive or inconclusive.
Test: qHTS RealTime-Glo MT Cell Viability Assay in HepG2 cells - 8 hour (AID 1224873); further: nearly all actives have a fitted effect of over 55% in size
Conditions: RealTime-Glo luminescence; series mostly up to 76.8 µM
Method in brief: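 HepG2 cells (600/well) mixed with RealTime-Glo MT reagent, settled 5 h at 37 C/5% CO2 before compound addition. Nonlytic NanoLuc luminescence from viable-cell prosubstrate reduction read repeatedly during 40 h treatment at 37 C.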
On the % scale 0 is the no-effect control and ±100 the full control effect; potency means the concentration at half of the fitted maximal effect.

SMILES	Potency
CC(C)NCC(O)c1ccc(O)c(O)c1 (stereo not given)	inactive
Cn1c(=O)c2c(ncn2C)n(C)c1=O	inactive
CCCCCCCCCCCC[N+](C)(C)Cc1ccccc1	48 µM (active) and 53.2 µM (active) and 26.8 µM (active)
CCCCCCCC(=O)OCC(COC(=O)CCCCCCC)OC(=O)CCCCCCC	inactive
O=C1OC2(c3ccccc31)c1cc(Br)c(O)c(Br)c1Oc1c2cc(Br)c(O)c1Br	inactive
NS(=O)(=O)c1cc2c(cc1Cl)NCNS2(=O)=O	inactive
CC(O)(P(=O)(O)O)P(=O)(O)O	inactive
Cc1ccc(S(=O)(=O)O)cc1	inactive
CN1CCc2cccc3c2[C@H]1Cc1ccc(O)c(O)c1-3	49.5 µM (active)
O=C1NS(=O)(=O)c2ccccc21	inactive
F[B-](F)(F)F	inactive
Cc1cc(C)nc(NS(=O)(=O)c2ccc(N)cc2)n1	inactive
CN(C)CCOC(c1ccccc1)c1ccccc1	inactive
CCOc1ccc(NC(C)=O)cc1	inactive
Cc1c(C(=O)O)c(O)cc2c1C(=O)c1c(O)c([C@@H]3O[C@H](CO)[C@@H](O)[C@H](O)[C@H]3O)c(O)c(O)c1C2=O	inactive
Cc1ncc([N+](=O)[O-])n1C	inactive
C/C=C/C=C/C(=O)O	inactive
O=c1[nH]cnc2c1ncn2[C@H]1CC[C@@H](CO)O1	inactive
NC(=O)n1c(O)c(C(=O)c2cccs2)c2cc(Cl)ccc21	inactive
CCCCCCCCCCCCCCCC[N+](C)(C)Cc1ccccc1	63.6 µM (active) and 39.6 µM (active) and 23.9 µM (active)
CCN(CC)C(=O)c1cccc(C)c1	inactive
Cc1ncc([N+](=O)[O-])n1CCO	inactive
CN(C)CCOC(C)(c1ccccc1)c1ccccn1 (stereo not given)	inactive
NS(=O)(=O)O	inactive
C=C(C)C(=O)OCC(C)O (stereo not given)	inactive
CCCCOC(=O)c1ccc(O)cc1	inactive
O=C(O)CC(O)C(=O)O (stereo not given)	inactive
CCc1nc(N)nc(N)c1-c1ccc(Cl)cc1	inactive
CN1[C@@H]2CC(OC(=O)[C@H](CO)c3ccccc3)C[C@H]1[C@@H]1O[C@@H]12 (stereo not given in full)	inactive

Test: qHTS RealTime-Glo MT Cell Viability Assay in HEK293 cells - 40 hour (AID 1224874); further: nearly all actives have a fitted effect of over 50% in size
Conditions: RealTime-Glo luminescence; max response: hits give low values
Method in brief: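 qHTS format; HEK293 cells with NanoLuc/prosubstrate reagent, 37 C/5% CO2 for 5 h pre-dosing; compounds 23 nL in DMSO; luminescence at each time point reflects viable cells.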

SMILES	Potency	max response
CC(C)NCC(O)c1ccc(O)c(O)c1 (stereo not given)	38.4 µM (active)	1.41%
Cn1c(=O)c2c(ncn2C)n(C)c1=O	–	-15% and -0.566% and 6.55%
CCCCCCCCCCCC[N+](C)(C)Cc1ccccc1	1.91 µM (active) and 2.12 µM (active) and 1.9 µM (active)	–
CCCCCCCC(=O)OCC(COC(=O)CCCCCCC)OC(=O)CCCCCCC	–	4.45% and -0.248% and 1.22%
O=C1OC2(c3ccccc31)c1cc(Br)c(O)c(Br)c1Oc1c2cc(Br)c(O)c1Br	–	-26.3% and -6.61%
NS(=O)(=O)c1cc2c(cc1Cl)NCNS2(=O)=O	–	0.173% and -4.85% and 1.86%
CC(O)(P(=O)(O)O)P(=O)(O)O	–	-0.279% and 1.56% and -3.74%
Cc1ccc(S(=O)(=O)O)cc1	–	2.66% and 6.16% and 6.13%
CN1CCc2cccc3c2[C@H]1Cc1ccc(O)c(O)c1-3	15.7 µM (active) and 10.3 µM (active) and 21.3 µM (active)	–
O=C1NS(=O)(=O)c2ccccc21	–	5.75% [middle of 5 runs]
F[B-](F)(F)F	–	7.4% and 8.65% and 0.515%
Cc1cc(C)nc(NS(=O)(=O)c2ccc(N)cc2)n1	–	-37.4% and -3.88% and 7.67%
CN(C)CCOC(c1ccccc1)c1ccccc1	–	-18.9% and -8.63% and 0.403%
CCOc1ccc(NC(C)=O)cc1	21.9 µM (active)	2.25% and 1.74%
Cc1c(C(=O)O)c(O)cc2c1C(=O)c1c(O)c([C@@H]3O[C@H](CO)[C@@H](O)[C@H](O)[C@H]3O)c(O)c(O)c1C2=O	–	-10.5% and -11.6% and 0.861%
Cc1ncc([N+](=O)[O-])n1C	–	6.42% and -0.882% and 0.401%
C/C=C/C=C/C(=O)O	–	4.62% and 7.49%
O=c1[nH]cnc2c1ncn2[C@H]1CC[C@@H](CO)O1	–	9.2% and 0.925% and -0.369%
NC(=O)n1c(O)c(C(=O)c2cccs2)c2cc(Cl)ccc21	–	3.23%
CCCCCCCCCCCCCCCC[N+](C)(C)Cc1ccccc1	4.5 µM (active) and 7.9 µM (active) and 3.01 µM (active)	–
CCN(CC)C(=O)c1cccc(C)c1	–	-1.16% and -0.892% and 2.65%
Cc1ncc([N+](=O)[O-])n1CCO	–	2.44% and 13.2% and 5.09%
CN(C)CCOC(C)(c1ccccc1)c1ccccn1 (stereo not given)	–	2.62% and -0.138% and 6.89%
NS(=O)(=O)O	–	0.202% [middle of 4 runs]
C=C(C)C(=O)OCC(C)O (stereo not given)	–	1.34% and 8.53% and -3.84%
CCCCOC(=O)c1ccc(O)cc1	24.8 µM (active) and 21.9 µM (active)	–
O=C(O)CC(O)C(=O)O (stereo not given)	–	-23.9% and -4.53% and 7.17%
CCc1nc(N)nc(N)c1-c1ccc(Cl)cc1	3.52 µM (active) and 12.3 µM (active) and 5.35 µM (active)	–
CN1[C@@H]2CC(OC(=O)[C@H](CO)c3ccccc3)C[C@H]1[C@@H]1O[C@@H]12 (stereo not given in full)	–	0.652% [middle of 4 runs]
